# Test results reported in the supplement of paper PMC10681739.
# Molecular target: RUNX1 (UniProt Q01196)
# Assay: RUNX1 binding intensity (PBM fluorescence) in presence of ETS1, normalised to RUNX1-only experiment (arbitrary fluorescence units); higher = stronger binding
# Conditions: RUNX1 concentration 2 nM; ETS1 concentration 25 nM
# Method: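 Cooperative gcPBM on 36-bp genomic probes with neighbouring ETS1 and RUNX1 sites. Recombinant human RUNX1 (2 nM) was incubated alone or with ETS1 (25 nM) and detected with anti-RUNX1 antibody plus Alexa488 secondary. Values are medians over 4 replicate spots; the RUNX1+ETS1 data were normalised to the RUNX1-only data. The probes sit in constant array flanks that are not printed.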
# 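Note: Full-length recombinant human ETS1 or RUNX1 bound to double-stranded 36-bp genomic probes on microarrays, detected by protein-specific primary antibody and Alexa488 secondary, spot fluorescence as median of four replicate spots.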
# Sequence of RUNX1 (Q01196 whole entry): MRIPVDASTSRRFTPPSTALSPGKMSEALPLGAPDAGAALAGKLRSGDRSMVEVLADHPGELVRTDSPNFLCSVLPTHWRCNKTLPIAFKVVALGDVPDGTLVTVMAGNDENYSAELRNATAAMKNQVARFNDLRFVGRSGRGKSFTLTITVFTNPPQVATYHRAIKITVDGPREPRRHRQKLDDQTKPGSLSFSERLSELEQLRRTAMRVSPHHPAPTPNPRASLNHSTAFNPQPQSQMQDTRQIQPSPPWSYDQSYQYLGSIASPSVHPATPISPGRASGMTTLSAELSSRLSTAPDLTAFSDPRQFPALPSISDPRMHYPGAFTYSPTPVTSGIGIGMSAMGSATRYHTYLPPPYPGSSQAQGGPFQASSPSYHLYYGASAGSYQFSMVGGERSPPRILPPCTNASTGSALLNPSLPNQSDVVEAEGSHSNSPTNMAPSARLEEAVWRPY
row,Sequence,RUNX1 binding intensity
1,TGGCTGTGTCCCGGAAGTGGTCATAAGCTGGGTCCC,2470
2,AGTTGTGTTTTAGGATGTGGTCAAAGCCCAACAGAG,1090
3,CCCTCATCTTCCTGCTTCAGGCAGCTGTGGTTTACC,1660
4,TGTCTCTGCCGCCGGAAACCGCGCCGTAGATCATGC,1420
5,ATGGGTACAGGATTTCCTTTTGTGGTGATGAAAATG,1200
6,GTTGAGTAGTGACAGGAAGTGACCGCAAGGGGGCGC,3540
7,ATAGAAACTACAGGAAATACTGTGGTCAGGTTTTGA,1380
8,GCTCGGAAATACCAATATTGGGCTGTGGTATTTGAA,953
9,GCTCTGCAGGATGTGGCTGTGACCGCAGTGAGGAGC,7480
10,TCAATAAGACAGGATGTTCTCCAACCGCATTAAGCT,2910
11,AGCTTGCTTCCTGTCCCCAAAACCCACAGCACACGG,2590
12,GGGCGGAAGTGCGTCACTATGTCCGACCCGCAGTGC,1010
13,ACCTCTCTCACTTCCTACCAGAGAACCACAGCCAAG,2150
14,AACCCGGAAGTGGACACGGAGCTCGGCTGCGGCTCC,1530
15,TCAGGGGAGCGAGCAGGAAGTGGTAAGATTTGATAG,1230
16,AAACAGGAAATCACAGCAGCGTTGCGGAGTGGAGCA,883
17,CAGCGGCCGTCGCGGGAAGTGCGGTCGCCGCGGCCA,966
18,GGTGACACGGCCGGCTTCCTGCCGCAGAGCTCCTGG,1040
